“And” between values parts separate entries of the source, which are not always exact repeats. Equal values may be shown once. The source made the active and inactive calls.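 The calls were made as follows, unless noted: active = compounds whose cell count with miR-34 switched on is under 0.7 times the count with it off; inactive = the rest.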 Numbered stars: 1 amine (or outer) side, 2 acyl side, 3 side chain; on linkers, the order of the positions; unused ones are H or OH. Bridge positions count the residues as written; N and C are the ends. Square brackets hold non-standard residues; d marks the D form. Peptide text beside a SMILES is read from it. * marks the point of attachment. X4 = NC1=N[C@@H]([C@H](N[*:1])C(=O)[*:2])C[C@H](O)N1; ΔAla(Z-3-ureido) = NC(=O)N/C=C(\N)C(=O)O; β3hOrn = NCCC[C@H](N)CC(=O)*; Dap = NC[C@H](N)C(=O)O
test: hESC survival regulators, cell-based (AID 493140; call rule not given here;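 also: cells exposed to compounds for four days before counting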); conditions: human embryonic stem cell survival screen; stronger effect = higher value

Compound	survival
CCOC(=O)O[C@]1(C(=O)COC(=O)CC)CC[C@H]2[C@@H]3CCC4=CC(=O)C=C[C@]4(C)[C@H]3[C@@H](O)C[C@@]21C	5.17 (inactive)
C[C@]12CC[C@@H]3c4ccc(OS(=O)(=O)O)cc4CC[C@H]3[C@@H]1CCC2=O	5.67 (inactive)
NCc1ccccc1CC(=O)N[C@@H]1C(=O)N2C(C(=O)O)=C(CSc3nnnn3CC(=O)O)CS[C@H]12	7.42 (inactive)
CO[C@@]1(NC(=O)C2SC(=C(C(N)=O)C(=O)O)S2)C(=O)N2C(C(=O)O)=C(CSc3nnnn3C)CS[C@@H]21 (stereo partly drawn)	11.4 (inactive)

test: liver-stage malaria parasite growth inhibition, primary screen, cell-based, HepG2, luciferase luminescence, HepG2 viability (AID 624349; in the data active = parasite load remaining mostly below about 12%, no sharp cut-off; inactive = mostly above about 10%;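 also: 100% = mean of DMSO negative control wells on the same plate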); conditions: P. berghei liver stage in HepG2, luciferase luminescence, concentration not given here; parasite load remaining: stronger effect = lower value; viability: measured here: HepG2 viability without parasites

Compound	parasite load remaining	viability
CCOC(=O)O[C@]1(C(=O)COC(=O)CC)CC[C@H]2[C@@H]3CCC4=CC(=O)C=C[C@]4(C)[C@H]3[C@@H](O)C[C@@]21C	80.7% (inactive)	80.3%
NC[C@H]1O[C@H](O[C@H]2[C@H](O)[C@@H](O[C@H]3O[C@H](CO)[C@@H](O)[C@H](N)[C@H]3O)[C@H](N)C[C@@H]2N)[C@H](O)[C@@H](O)[C@@H]1O	178% (inactive)	108%
C[C@]12CC[C@@H]3c4ccc(OS(=O)(=O)O)cc4CC[C@H]3[C@@H]1CCC2=O	64.3% (inactive) and 61.4% (inactive)	99.3% and 74.8%
CC(C)(O/N=C(\C(=O)N[C@@H]1C(=O)N2C(C(=O)[O-])=C(C[n+]3ccccc3)CS[C@H]12)c1csc(N)n1)C(=O)O	53.2% (inactive) and 19.3% (inactive)	114% and 70%
CO/N=C(\C(=O)N[C@@H]1C(=O)N2C(C(=O)O)=C(C[N+]3(C)CCCC3)CS[C@H]12)c1csc(N)n1	85.4% (inactive)	76.2%
CC(C)[N+]1(C)[C@@H]2CC[C@H]1CC(OC(=O)C(CO)c1ccccc1)C2 (stereo partly drawn)	74.8% (inactive)	106%
NCCC[C@H](N)CC(=O)N[C@H]1CNC(=O)[C@H]([C@H]2C[C@H](O)NC(N)=N2)NC(=O)/C(=C/NC(N)=O)NC(=O)[C@H](CO)NC(=O)[C@H](CO)NC1=O (β3hOrn-[Dap]SS[ΔAla(Z-3-ureido)][X4]; lactam 1-C)	90.6% (inactive)	75%
NCc1ccccc1CC(=O)N[C@@H]1C(=O)N2C(C(=O)O)=C(CSc3nnnn3CC(=O)O)CS[C@H]12	167% (inactive) and 62% (inactive)	121% and 87.5%
CO[C@H]1C[C@H](O[C@H]2[C@H](C)[C@@H](O[C@@H]3O[C@H](C)C[C@H](N(C)C)[C@H]3OC(C)=O)[C@@H](C)C[C@@]3(CO3)C(=O)[C@H](C)[C@@H](OC(C)=O)[C@@H](C)[C@@H](C)OC(=O)[C@@H]2C)O[C@@H](C)[C@@H]1OC(C)=O	27.9% (inactive) and 46.8% (inactive)	46.5% and 147%
CO[C@@]1(NC(=O)C2SC(=C(C(N)=O)C(=O)O)S2)C(=O)N2C(C(=O)O)=C(CSc3nnnn3C)CS[C@@H]21 (stereo partly drawn)	165% (inactive) and 73.4% (inactive)	107% and 73.9%
C[C@@H]1CCC[C@H](C)N1NC(=O)c1ccc(Cl)c(S(N)(=O)=O)c1	123% (inactive) and 80.9% (inactive)	112% and 106%
CC1(C)S[C@@H]2[C@H](NC(=O)[C@H](NC(=O)N3CCNC3=O)c3ccccc3)C(=O)N2[C@H]1C(=O)O	109% (inactive)	98.7%

test: sensitizers of A549 cells to miR-34 induction, primary screen, imaging, A549 dox-inducible miR-34, nuclei and caspase counts (AID 1347080); conditions: A549 miR-34 inducible, Hoechst nuclei count, 48 h; stronger effect = lower value; cell number ratio, induced over uninduced

Compound	fold change
CCOC(=O)O[C@]1(C(=O)COC(=O)CC)CC[C@H]2[C@@H]3CCC4=CC(=O)C=C[C@]4(C)[C@H]3[C@@H](O)C[C@@]21C	0.839 (inactive)
O=C(O)CCc1c[nH]c2ccccc12	0.896 (inactive)
NC[C@H]1O[C@H](O[C@H]2[C@H](O)[C@@H](O[C@H]3O[C@H](CO)[C@@H](O)[C@H](N)[C@H]3O)[C@H](N)C[C@@H]2N)[C@H](O)[C@@H](O)[C@@H]1O	0.854 (inactive)
CCOc1nc2cccc(C(=O)OCc3oc(=O)oc3C)c2n1Cc1ccc(-c2ccccc2-c2noc(=O)[nH]2)cc1	0.946 (inactive)
CCOC(=O)NCCCC(=O)NCCc1ccccc1	0.978 (inactive)
CCn1ncc(NC(=O)Cn2cc(-c3ncnc4ccsc34)cn2)n1	0.848 (inactive)
C[C@@]1(c2nc3c(C(N)=O)cccc3[nH]2)CCCN1	0.941 (inactive)
C[C@]12CC[C@@H]3c4ccc(OS(=O)(=O)O)cc4CC[C@H]3[C@@H]1CCC2=O	0.873 (inactive)
CNc1nc(-c2cccc(OC)c2)ncc1F	0.868 (inactive)
O=C1CN(c2ncnc3sccc23)CCN1Cc1cccc(F)c1	0.826 (inactive)
CC(C)(O/N=C(\C(=O)N[C@@H]1C(=O)N2C(C(=O)[O-])=C(C[n+]3ccccc3)CS[C@H]12)c1csc(N)n1)C(=O)O	0.844 (inactive) and 0.909 (inactive)
COC(=O)CN1CCN(C(=O)Nc2n[nH]c(-c3ccco3)n2)CC1=O	0.915 (inactive)
Cn1c(=O)c2c(nc(N3CCNCC3)n2Cc2ccccc2)n(C)c1=O	0.839 (inactive)
CO/N=C(\C(=O)N[C@@H]1C(=O)N2C(C(=O)O)=C(C[N+]3(C)CCCC3)CS[C@H]12)c1csc(N)n1	0.925 (inactive)
O=c1c(-c2ccc(O)cc2)coc2cc(OC3OC(CO)C(O)C(O)C3O)ccc12 (stereo not drawn)	1.06 (inactive)
COc1ccc2nc(Cn3cnc4cc(F)ccc4c3=O)[nH]c2c1	0.891 (inactive)
O=C1CN(c2ncnc3nc[nH]c23)CCN1Cc1cccc(F)c1	0.802 (inactive)
Cc1cccc(C)c1OCC(=O)O	0.919 (inactive)
O=c1c2nccnc2ncn1Cc1scnc1-c1ccccc1	0.893 (inactive)
CC(C)[N+]1(C)[C@@H]2CC[C@H]1CC(OC(=O)C(CO)c1ccccc1)C2 (stereo partly drawn)	0.879 (inactive)

Compound	fold change
NCCC[C@H](N)CC(=O)N[C@H]1CNC(=O)[C@H]([C@H]2C[C@H](O)NC(N)=N2)NC(=O)/C(=C/NC(N)=O)NC(=O)[C@H](CO)NC(=O)[C@H](CO)NC1=O (β3hOrn-[Dap]SS[ΔAla(Z-3-ureido)][X4]; lactam 1-C)	0.967 (inactive)
O=C(O)c1ccccc1C(=O)O	0.874 (inactive)
Cc1ccc(NC(=O)c2ccc(CN3CCN(C)CC3)cc2)cc1Nc1nc(-c2cccnc2)cs1	0.856 (inactive)
CC(=O)NCC1CN(c2ccc(N3CCOCC3)c(F)c2)C(=O)O1 (stereo not drawn)	0.917 (inactive) and 0.981 (inactive)
NCc1ccccc1CC(=O)N[C@@H]1C(=O)N2C(C(=O)O)=C(CSc3nnnn3CC(=O)O)CS[C@H]12	0.949 (inactive)
CO[C@H]1C[C@H](O[C@H]2[C@H](C)[C@@H](O[C@@H]3O[C@H](C)C[C@H](N(C)C)[C@H]3OC(C)=O)[C@@H](C)C[C@@]3(CO3)C(=O)[C@H](C)[C@@H](OC(C)=O)[C@@H](C)[C@@H](C)OC(=O)[C@@H]2C)O[C@@H](C)[C@@H]1OC(C)=O	0.951 (inactive) and 0.962 (inactive)
C[C@]12CC[C@H]3c4ccc(O)cc4CC[C@H]3[C@@H]1CCC2=O	0.911 (inactive)
CO[C@@]1(NC(=O)C2SC(=C(C(N)=O)C(=O)O)S2)C(=O)N2C(C(=O)O)=C(CSc3nnnn3C)CS[C@@H]21 (stereo partly drawn)	0.873 (inactive)
C[C@@H]1CCC[C@H](C)N1NC(=O)c1ccc(Cl)c(S(N)(=O)=O)c1	0.884 (inactive) and 0.878 (inactive)
CC1(C)S[C@@H]2[C@H](NC(=O)[C@H](NC(=O)N3CCNC3=O)c3ccccc3)C(=O)N2[C@H]1C(=O)O	0.917 (inactive)
O=C(O)CNC(=O)c1cccc(O)c1	0.865 (inactive)
COc1cc(N(C)CC2COc3ccccc3O2)nc(N)n1 (stereo not drawn)	0.844 (inactive)
Cc1nc2ccc(-c3ncnc4sccc34)cc2c(=O)[nH]1	0.886 (inactive)
CC(C)C1=NOC(c2nc(-c3cccc4ccccc34)no2)C1 (stereo not drawn)	0.862 (inactive)
O=C(NCC1(c2nc(-c3ccccc3)cs2)CCOCC1)c1cccc(-c2noc(C(F)(F)F)n2)c1	0.836 (inactive)
N#Cc1ccc2[nH]cc(CCCCN3CCN(c4ccc5oc(C(N)=O)cc5c4)CC3)c2c1	0.968 (inactive)
CCN(Cc1nccn1C)C(=O)c1cc(-c2cnc(C)nc2)nc2cc(F)ccc12	0.881 (inactive)
COc1ccc(CC(C)NCC(O)c2ccc(O)c(NC=O)c2)cc1 (stereo not drawn)	0.94 (inactive) and 0.989 (inactive)
NS(=O)(=O)c1ccc(C(=O)NCCn2cccn2)cc1	0.945 (inactive)
Cc1c(OCC(F)(F)F)ccnc1C[S@@](=O)c1nc2ccccc2[nH]1	0.977 (inactive)

Source: PubChem BioAssay
